Test results taken from PubChem BioAssay (EPA / NIEHS).
Results filed as inconclusive are left out. A structure can be active in one record and inactive in another. Active and inactive are the calls of the source. The calls were made as follows, unless noted: active = hit-call score of the fitted dose curve at least 0.9, where 1 is the maximum; inactive = score below 0.9.

Experiments:
[1] = TOX21_p53_BLA_p2_viability: Viability Assessment in the Tox21 HCT-116 p53 Agonism Beta-lactamase Assay, Phase 2 (AID 2283591; active = hit-call score of the fitted dose curve at least 0.9, where 1 is the maximum;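 also: actives lower the ATP signal meaning cytotoxicity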)
Summary of the method: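 HCT-116 p53-bla cells (4000/well) rested 5 h at 37C, then received compounds in DMSO (217-fold dilution) for 16 h at 37C, 5% CO2. After the CCF4 read, CellTiter-Glo was added; ATP luminescence was read after 30 min at room temperature.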

[2] = target: Cellular tumor antigen p53 (Homo sapiens) (UniProt P04637); test: TOX21_p53_BLA_p2_ratio: Tox21 HCT-116 p53 Agonism Beta-lactamase Assay, Ratio, Phase 2 (AID 2283592; active = hit-call score of the fitted dose curve at least 0.9, where 1 is the maximum)
Sequence of Cellular tumor antigen p53 (Homo sapiens) (P04637 whole entry, looked up): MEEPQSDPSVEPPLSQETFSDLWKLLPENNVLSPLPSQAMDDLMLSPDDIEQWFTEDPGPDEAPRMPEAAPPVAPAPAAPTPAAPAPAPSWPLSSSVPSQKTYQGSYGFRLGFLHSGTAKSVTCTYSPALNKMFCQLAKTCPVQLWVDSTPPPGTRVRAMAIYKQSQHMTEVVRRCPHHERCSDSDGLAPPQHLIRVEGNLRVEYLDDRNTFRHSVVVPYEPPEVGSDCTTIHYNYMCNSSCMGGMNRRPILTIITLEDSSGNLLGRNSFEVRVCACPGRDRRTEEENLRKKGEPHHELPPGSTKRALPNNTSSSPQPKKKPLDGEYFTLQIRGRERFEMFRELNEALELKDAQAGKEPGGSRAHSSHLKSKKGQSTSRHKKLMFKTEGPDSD
Summary of the method: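 First, HCT116 reporter cells settle for 5 h at 37C. Next, DMSO compound solutions are pinned in (217-fold dilution) and left 16 h. Finally, CCF4-AM substrate is loaded 2 h at room temperature and the 460/530 nm ratio read.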

[3] = TOX21_p53_BLA_p3_viability: Viability Assessment in the Tox21 HCT-116 p53 Agonism Beta-lactamase Assay, Phase 3 (AID 2283593; active = hit-call score of the fitted dose curve at least 0.9, where 1 is the maximum;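 also: cells exposed to compound for 16 h before reading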)
Summary of the method: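 HCT-116 cells (4000/well) rested 5 h at 37C, then got DMSO compounds by pin tool (217-fold dilution) for 16 h at 37C, 5% CO2. After the bla read, CellTiter-Glo was added and luminescence read at 30 min, room temperature.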

[4] = target: Cellular tumor antigen p53 (Homo sapiens) (UniProt P04637); test: TOX21_p53_BLA_p3_ratio: Tox21 HCT-116 p53 Agonism Beta-lactamase Assay, Ratio, Phase 3 (AID 2283596; active = hit-call score of the fitted dose curve at least 0.9, where 1 is the maximum)
Summary of the method: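 Cells were seeded at 4000/well, rested 5 h at 37C, then dosed with DMSO compound solutions (217-fold dilution) for 16 h. CCF4-AM substrate was loaded for 2 h at room temperature, and the 460/530 nm emission ratio was fitted for gain of signal versus DMSO.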

[5] = TOX21_p53_BLA_p4_viability: Viability Assessment in the Tox21 HCT-116 p53 Agonism Beta-lactamase Assay, Phase 4 (AID 2283597; active = hit-call score of the fitted dose curve at least 0.9, where 1 is the maximum;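 also: hits lower the luminescence signal meaning cytotoxicity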)
Summary of the method: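 4000 HCT116 cells per well; 5 h attachment; compounds from DMSO, 217-fold dilution; 16 h at 37C. Then CCF4-AM, 2 h RT, followed by CellTiter-Glo, 30 min RT, luminescence. Decrease = cytotoxicity.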

[6] = TOX21_p53_BLA_p5_viability: Viability Assessment in the Tox21 HCT-116 p53 Agonism Beta-lactamase Assay, Phase 5 (AID 2283600; active = hit-call score of the fitted dose curve at least 0.9, where 1 is the maximum)
Summary of the method: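 Decreased CellTiter-Glo luminescence denotes lost viability. Exposure: 16 h at 37C, 5% CO2, with compounds from DMSO stocks diluted 217-fold in wells of 4000 cells.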

[7] = target: Cellular tumor antigen p53 (Homo sapiens) (UniProt P04637); test: TOX21_p53_BLA_p4_ratio: Tox21 HCT-116 p53 Agonism Beta-lactamase Assay, Ratio, Phase 4 (AID 2283601; active = hit-call score of the fitted dose curve at least 0.9, where 1 is the maximum)
Summary of the method: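 HCT116 cells carrying an inducible beta-lactamase reporter were plated at 4000 cells/well, rested 5 h, then exposed to compounds in DMSO (217-fold dilution) for 16 h at 37C. CCF4-AM substrate was loaded 2 h at room temperature; 460/530 nm emission ratio scored gain-of-signal versus DMSO.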

[8] = CCTE_Shafer_MEA_dev_firing_rate_mean: CCTE's Neural Network Formation Assay for Mean Firing Rate, Shafer Lab (AID 2284031)
Summary of the method: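 Extracellular spike frequency, AUC over DIV 5–12 recordings, in rat cortical neuron MEA cultures dosed from plating; loss direction vs DMSO.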

[9] = CCTE_Shafer_MEA_dev_per_burst_spike_percent: CCTE's Neural Network Formation Assay for Percent of Spikes in a Burst, Shafer Lab (AID 2284032)
Summary of the method: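 Value is trapezoidal AUC over recordings on days 5, 7, 9 and 12 of the well-mean fraction of spikes falling in single-electrode bursts; rat cortical cultures exposed continuously from plating, treatment renewed DIV 5 and 9, fitted downward against DMSO.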

[10] = CCTE_Shafer_MEA_dev_burst_rate: CCTE's Neural Network Formation Assay for Burst Rate, Shafer Lab (AID 2284042)
Summary of the method: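 Rat primary cortical cultures on PEI/laminin MEA; compound from plating, re-dosed at DIV 5, 9 media change. Single-electrode bursts/recording length, well mean of active electrodes; AUC over DIV 5–12 recordings; loss-of-signal vs DMSO.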

[11] = CCTE_Shafer_MEA_dev_per_burst_interspike_interval: CCTE's Neural Network Formation Assay for Burst Interspike Interval, Shafer Lab (AID 2284044)
Summary of the method: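 Primary rat cortical neurons on 48-well MEA plates, exposed from day 0 through day 12, treatment renewed at DIV 5 and 9. Within-burst interspike interval recorded days 5, 7, 9, 12, well-averaged, summarised as AUC; negative fit versus DMSO.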

[12] = CCTE_Shafer_MEA_dev_burst_duration_mean: CCTE's Neural Network Formation Assay for Mean Burst Duration, Shafer Lab (AID 2284045);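 as to AC50: curve fitted for loss meaning shorter burst duration than DMSO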
Summary of the method: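 Network-formation assay in primary rat cortical neurons; treatment spans twelve days of development. Mean burst duration per well is integrated by trapezoidal AUC and fitted in the loss-of-signal direction against DMSO baseline.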

[13] = CCTE_Shafer_MEA_dev_interburst_interval_mean: CCTE's Neural Network Formation Assay for Mean Interburst Interval, Shafer Lab (AID 2284046);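 also: well-mean interburst interval of bursting electrodes as AUC over four recording days; curve fitted for decrease in interburst interval relative to DMSO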
Summary of the method: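 Rat cortical neurons, 1.5 x 10^5 cells/well, 48-well MEA; compound from day 0 through DIV 12, media and treatment renewed DIV 5/9. Recordings DIV 5, 7, 9, 12; well-mean interburst interval → trapezoidal AUC, loss direction vs DMSO.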

[14] = CCTE_Shafer_MEA_dev_inter_network_spike_interval_mean: CCTE's Neural Network Formation Assay for Mean Inter-network Spike Interval, Shafer Lab (AID 2284047)
Summary of the method: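 Primary rat cortical neurons on PEI-coated 48-well MEAs (16 electrodes/well) were exposed from plating day 0 to DIV 12, with dosing renewed at DIV 5 and 9. Recordings at DIV 5, 7, 9, 12 were collapsed by trapezoidal AUC, loss-of-signal fit vs DMSO.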

[15] = CCTE_Shafer_MEA_dev_network_spike_number: CCTE's Neural Network Formation Assay for Number of Network Spikes, Shafer Lab (AID 2284048);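 also: synchronized bursts across electrodes counted on days 5 7 9 12 and integrated as AUC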
Summary of the method: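 Extracellular recordings from 16-electrode wells track network formation in rat cortical cultures under continuous treatment from plating. The endpoint is network spike number, expressed as AUC across DIV 5–12 relative to DMSO vehicle.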

[16] = CCTE_Shafer_MEA_dev_network_spike_peak: CCTE's Neural Network Formation Assay for Mean Number of Electrodes in Network Spike, Shafer Lab (AID 2284049)
Summary of the method: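 Continuous 12-day exposure of rat cortical cultures, starting at plating, on MEA plates. Endpoint: electrodes participating in network-spike peaks, AUC across DIV 5–12, DMSO as negative control.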

[17] = CCTE_Shafer_MEA_dev_spike_duration_mean: CCTE's Neural Network Formation Assay for Mean Spike Duration, Shafer Lab (AID 2284051);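 also: mean network spike duration pooled as area under curve over DIV 5 to 12 recordings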
Summary of the method: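 Rat cortical primary cultures, 48-well MEA (16 electrodes/well); compound from plating, renewed DIV 5, 9. Network spike duration (AxIS adaptive detector) recorded DIV 5/7/9/12, combined as trapezoidal AUC; loss direction vs DMSO.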

[18] = CCTE_Shafer_MEA_dev_network_spike_duration_std: CCTE's Neural Network Formation Assay for Standard Deviation of Network Spike Duration, Shafer Lab (AID 2284052);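 also: area under curve of spike duration SD across recording days 5 to 12; hits are decreases in network spike duration SD versus DMSO vehicle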
Summary of the method: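 Rat cortical cultures, 1.5 x 10^5 cells/well, exposed continuously from plating to DIV 12 with media/compound renewal at DIV 5, 9. Spontaneous activity recorded DIV 5/7/9/12, AxIS adaptive spike detector; AUC across days; negative direction vs DMSO.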

[19] = CCTE_Shafer_MEA_dev_per_network_spike_spike_number_mean: CCTE's Neural Network Formation Assay for Mean Number of Spikes in a Network Spike, Shafer Lab (AID 2284053)
Summary of the method: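 Rat cortical primary cultures on 48-well MEA; compound from day 0, re-dosed with full media change DIV 5, 9. Recorded DIV 5, 7, 9, 12; spikes in 0.05 s window at network-spike peak ÷ total network spikes; AUC; loss vs DMSO.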

[20] = CCTE_Shafer_MEA_dev_per_network_spike_spike_percent: CCTE's Neural Network Formation Assay for Percent of Spikes in a Network Spike, Shafer Lab (AID 2284054)
Summary of the method: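 Developing networks of rat cortical neurons are dosed at day 0 and recorded extracellularly four times up to day 12. The endpoint is the area under the curve of percent spikes in network spikes, fitted in the negative direction relative to DMSO.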

[21] = CCTE_Shafer_MEA_dev_LDH: CCTE's Lactate Dehydrogenase Assay for Cytotoxicity in the Neural Network Formation Assay, Shafer Lab (AID 2284068; active = hit-call score of the fitted dose curve at least 0.9, where 1 is the maximum;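 also: exposure for twelve days from plating with re-dosing on DIV 5 and 9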)
Summary of the method: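 Rat cortical primary neurons, MEA culture; dosing day 0–12, full medium plus compound exchange DIV 5, 9. Read-out: LDH enzyme activity, spectrophotometric. DMSO = negative control/baseline; signal loss → cytotoxicity.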

[22] = CCTE_Shafer_MEA_dev_AB: CCTE's Alamar Blue Assay for Cytotoxicity in the Neural Network Formation Assay, Shafer Lab (AID 2284083; active = hit-call score of the fitted dose curve at least 0.9, where 1 is the maximum;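 also: resazurin reduction fluorescence as viability of cultured neurons; twelve days of exposure from plating with re-dosing on DIV 5 and 9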)
Summary of the method: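 Rat cortical primary cultures, 1.5 x 10^5 cells/well on MEA; continuous compound exposure over 12 days of network development, re-dosed with full medium change DIV 5 and 9. Alamar Blue fluorescence; loss of signal = cytotoxicity vs DMSO baseline.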

[23] = CCTE_Shafer_MEA_dev_mutual_information_norm: CCTE's Neural Network Formation Assay for Mutual Information Normalization, Shafer Lab (AID 2284091)
Summary of the method: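 Exposure of primary rat cortical neurons began at plating and ran to DIV 12, with full media and treatment renewal after DIV 5 and 9 recordings. Mutual information AUC (DIV 5–12) was analysed for loss versus DMSO.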

[24] = CCTE_Shafer_MEA_dev_correlation_coefficient_mean: CCTE's Neural Network Formation Assay for Mean Correlation Coefficient, Shafer Lab (AID 2284093)
Summary of the method: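 Rat cortical cultures, 1.5 x 10^5 cells/well, dosed from day 0 for 12 days. Spontaneous spikes recorded DIV 5/7/9/12; electrode-pair correlation coefficients averaged, AUC taken. Fit in loss direction vs DMSO.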

[25] = IUF_NPC1b_proliferation_BrdU_72hr: Leibniz Research Institute for Environmental Medicine (IUF) 72-hour Neural Progenitor Cell Bromodeoxyuridine (BrdU) Proliferation Assay (NPC1b) (AID 2284207)
Summary of the method: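 Neural progenitor spheres of human fetal origin are treated for three days; BrdU added for the last 16 h is quantified by luminescence ELISA, with DMSO as baseline and EGF/FGF omission as positive control.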

[26] = IUF_NPC1a_proliferation_area_72hr: Leibniz Research Institute for Environmental Medicine (IUF) 72-hour Neural Progenitor Cell Proliferation Area Assay (NPC1a) (AID 2284208)
Summary of the method: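 Single 0.25–0.35 mm human fetal neural progenitor spheres in proliferation medium with EGF and FGF, exposed 72 h from plating without renewal at 37C, pH 7.2-7.6. Sphere area growth measured by automated phase-contrast imaging, relative to DMSO.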

Measured: AC50

C[C@H](CS)C(=O)N1CCC[C@H]1C(=O)O
active: [12] 21.6 µM
inactive: [1] | [2] | [3] | [4] | [5] | [6] | [7] | [8] | [9] | [10] | [11] | [12] | [13] | [14] | [15] | [16] | [17] | [18] | [19] | [20] | [21] | [22] | [23] | [24] | [25] | [26]
